Several values for one entry are separate records, joined by “and”; a condition that tells them apart may be missing. Equal values may be shown once. Records with an inconclusive call do not appear. Values without a mark were called inactive. Activity calls are given as the source filed them. The call rests on the fitted dose curve; in most records, active means well fitted activation curve with a large enough effect in the signal ratio; inconclusive means small, poorly fitted or top-dose-only effect, or effect the other way, or a change in a side signal; inactive means flat fitted curve, though single readings scatter; the % refers to the signal ratio.
Test: qHTS assay for small molecule agonists of the antioxidant response element (ARE) signaling pathway (AID 651741); on activation: % of control where 0% means no effect
Conditions: HepG2 ARE-bla reporter, beta-lactamase FRET ratio, 16 h; series mostly up to 96 µM; activation: at the top concentration
Source text: National Center for Advancing Translational Sciences [NCATS]
NIH Chemical Genomics Center [NCGC]
U.S. Environmental Protection Agency [EPA]
National Institutes of Environmental Health Sciences [NIEHS]
National Toxicology Program [NTP]
Oxidative stress has been implicated in the pathogenesis of a variety of diseases ranging from cancer to neurodegeneration. The antioxidant response element (ARE) signaling pathway plays an important role in the amelioration of oxidative stress. The CellSensor ARE-bla HepG2 cell line (Invitrogen) can be used for analyzing the Nrf2/antioxidant response signaling pathway. Nrf2 (NF-E2-related factor 2) and Nrf1 are transcription factors that bind to AREs and activate these genes. The CellSensor ARE-bla Hep G2 cell line contains a beta-lactamase reporter gene under control of the Antioxidant Response Element (ARE) stably integrated into HepG2 cells. The activation of the report gene under culture conditions can be detected by fluorescence intensity. This cell line can be used to screen chemicals in a 1536-well plate format and to identify agonists that induce oxidative stress.
The ARE-bla cells were dispensed at 2,000 cells/5 ul/well in 1536-well black wall/clear bottom plates using a Multidrop dispenser. After the assay plates were incubated at a 37 C/5% CO2 incubator for 5 hours, 23 nL of compounds dissolved in DMSO, positive controls or DMSO only was transferred to the assay plate by a pin tool. The plates were incubated at 37 C for 16 hours. After 1 uL of LiveBLAzer B/G FRET substrate was added using a Flying Reagent Dispenser, the plates were incubated at room temperature for 2 hours, and fluorescence intensity was measured by an Envision plate reader.
Potency means the concentration at half of the fitted maximal effect.

Q: For `CCCC(CCC)C(=O)O`, which Potency is on record?
A: The Potency was “inactive”.

Q: For `CNC[C@H](O)c1cccc(O)c1`, which “activation” value is on record?
A: The value was 4.2%.

Q: For `O=C1CCC(N2C(=O)c3ccccc3C2=O)C(=O)N1` (stereo unspecified), which “activation” value is on record?
A: The value was 0.683%.

Q: Which “activation” value does the source give for `Cc1[nH]c(=O)c(C#N)cc1-c1ccncc1` here?
A: The value was 1.03%.

Q: With `Cc1ccccc1C(OCCN(C)C)c1ccccc1` (stereo unspecified) as the compound, how does the “activation” value read?
A: The value was -6.64%.

Q: For `Cc1c(C)c2c(c(C)c1O)CCC(C)(COc1ccc(CC3SC(=O)NC3=O)cc1)O2` (stereo unspecified), which Potency is on record?
A: The Potency was 21.7 µM (active).

Q: For `NC(=O)c1cnccn1`, which “activation” value is on record?
A: Its value is 6.24%.

Q: With `COc1ccc2nc(S(=O)Cc3ncc(C)c(OC)c3C)[nH]c2c1` (stereo unspecified) as the compound, how does the Potency read?
A: The Potency was 27.3 µM (active).

Q: With `CC(=O)Oc1ccccc1C(=O)O` as the compound, how does the “activation” value read?
A: The value was 2.54%.

Q: For `NS(=O)(=O)c1cc2c(cc1Cl)NC=NS2(=O)=O`, which “activation” value is on record?
A: The value was 5.65%.

Q: For `Cn1cnc([N+](=O)[O-])c1Sc1ncnc2nc[nH]c12`, which Potency is on record?
A: The Potency was 27.3 µM (active) and 37.6 µM (active).
